From PubChem BioAssay AID430 (Sanford-Burnham Center for Chemical Genomics, 2006)
Among all 63,000 compounds or so, about 1,100 (1.7%) were called active. The sample holds actives, similar compounds and a random draw of the others, so the mix is not that of the screen. Measured potencies and affinities stand elsewhere. A number with no mark means an inactive call. No stated cut-off is given here; in the data, active means cytotoxicity above about 50%; inactive means the rest.

Test: cytotoxicity in HPDE-C7 cells, cell-based, fluorescence, HTS (AID 430);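 further: cells exposed to compound for 48 hours before viability readout; 0% = vehicle and 100% = reference cytotoxic drug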
Conditions: HPDE-C7 pancreatic duct cells viability, at 10 µM, hits give high values

SMILES | cytotoxicity
COC(=O)c1oc2ccc(Br)cc2c1-n1cccc1 | 1.1%
CCCCCc1c(C)nc(NCc2ccccc2)[nH]c1=O | -8.7%
CCOC(=O)N1CCC(NC(=O)Cn2cc3c(n2)CCC(C)C3)CC1 (stereo unspecified) | 6.2%
CCN(CC(=O)Nc1ccccc1C(=O)OC)S(=O)(=O)c1ccc(OC)cc1 | 1.1%
CN(C)C=Nc1ncc2c([nH]c3ccccc32)c1C#N | 15.4%
COc1ccccc1NC(=O)Nn1cnnc1 | -17.6%
COc1cc(OC)cc(-c2nnc(Nc3nc4c(F)cccc4s3)o2)c1 | 8.8%
CCCCOc1ccccc1NC(=O)Cn1c(-c2nonc2N)nc2ccccc21 | 55.1% (active)
O=C(COc1ccccc1)N(Cc1ccco1)C1CCS(=O)(=O)C1 (stereo unspecified) | -19.1%
Cc1ccc(C)c(CN2C(=O)C3(OCCCO3)c3ccccc32)c1 | -1.3%
COc1cc(NC(=O)c2c(F)c(F)c(F)c(F)c2F)c(OC)cc1Cl | 55.4% (active)
COc1cccc2c1C(=O)c1c(O)c3c(c(O)c1C2=O)C[C@@](O)(C(C)=O)C[C@@H]3O[C@H]1C[C@H](N)[C@H](O)[C@H](C)O1 | 108% (active)
COc1ccc(Cn2c3nc4ccccc4nc3c3c(=O)n(Cc4ccco4)cnc32)cc1 | 20.7%
CCCOc1ccccc1C1CC(=O)NC2=C1C(=O)CCC2 (stereo unspecified) | 47.3%
COC(=O)/C(=C1/Oc2cc(C)oc(=O)c2S1)C(F)(F)F | 76.7% (active)
Cc1ccc(-c2nc3ccccc3o2)cc1NC(=O)c1ccc2c(c1)OCO2 | -10%
CCS(=O)(=O)NCCc1csc(-c2ccccc2)n1 | -4.2%
CCOCCCNC(=O)Cn1ncc2c(=O)oc3ccccc3c21 | -3.8%
COc1cccc(C=Nc2cc(C)on2)c1O | -3.2%
CCCCOc1ccc(C(=O)N2CCCCCC2)cc1 | -14.5%
CCSC1=C(C#N)C(c2ccccc2OC)CC(=O)N1 (stereo unspecified) | -4.8%
CC(C)(C)c1ccc(C(O)CCCN2CCC(C(O)(c3ccccc3)c3ccccc3)CC2)cc1 (stereo unspecified) | 118% (active)
O=C(CCN1Cc2ccccc2C1)c1ccc2c(c1)OCCO2 | -7.3%
O=C(Nc1cc(C(F)(F)F)ccc1N1CCOCC1)c1c(F)c(F)c(F)c(F)c1F | 51% (active)

SMILES | cytotoxicity
Cc1nnc(C)n1/N=C/c1cc(Br)ccc1O | -12.5%
Oc1c(CN2CCN(c3ccccn3)CC2)cc(Cl)c2cccnc12 | 27.5%
Cn1c(=O)c2cn(-c3ccc4c(c3)OCCO4)cc2n(C)c1=O | -24.9%
O=C(NC1CCCCC1)NC1CCN(S(=O)(=O)c2ccc3c(c2)OCCO3)CC1 | -1.5%
C=CCn1c(SCCC(=O)O)nc2c1c(=O)n(C)c(=O)n2C | -15.6%
CCCc1[nH]nc2c1C(c1ccncc1)C(C#N)=C(N)O2 (stereo unspecified) | 6.1%
Cc1ccc(C(=O)CC(C(=O)O)n2ccc(C)n2)cc1 (stereo unspecified) | 4%
COc1ccc(CNC(=O)C2CCNCC2)cc1 | -3.8%
CNS(=O)(=O)c1ccc(Oc2ccc(S(=O)(=O)NC)cc2)cc1 | 5%
COc1cc(NS(=O)(=O)c2ccc(C)cc2C)cc(OC)c1OC | 37%
COc1ccc(-c2[nH]c(-c3ccc(F)cc3)nc2SCC(=O)NCc2ccco2)cc1OC | 0.1%
COc1cccc(C(=O)/C=C/Nc2cc(C)ccc2O)c1 | 65.2% (active)
O=C(c1cc(-c2cccs2)on1)N1CCN(c2ccccc2)CC1 | 51.3% (active)
Cc1occc1C(=O)Nc1cccnc1 | -15.1%
COc1ccccc1-c1nnc2sc(-c3ccc(N(C)C)cc3)nn12 | 44.4%
CCn1c(SCC(=O)Nc2ccc3c(c2)c2ccccc2n3CC)nnc1-c1ccco1 | 49%
CCN(CCNC(=O)C1CCCN(Cc2nc(-c3ccc(OC)cc3)oc2C)C1)c1ccccc1 (stereo unspecified) | 67.8% (active)
COc1cccc(C2C(C#N)=C(N)OC3=C2C(=O)CCC3)c1OC(=O)c1ccco1 (stereo unspecified) | -11.1%
Cc1cc(N2CCN(C(=O)c3ccco3)CC2)n2nc(C)c(-c3ccc(Cl)cc3)c2n1 | 14.2%
c1ccc(-n2c(-c3ccncc3)nnc2-c2ccco2)cc1 | -33.8%
O=C(CN1C(=O)c2ccccc2S1(=O)=O)Nc1ccc(S(=O)(=O)N2CCCCC2)cc1 | -22%
CC(=O)N1CCN=C1SCc1ccc(Br)cc1 | 1.6%
CCOC(=O)c1[nH]c2c(c1C)C(=O)CC(c1ccc(OCC)c(OC)c1)C2 (stereo unspecified) | -5%
O=C(Nc1ccc(N2CCN(C(=O)c3ccccc3)CC2)c(Cl)c1)c1ccco1 | -7.6%

SMILES | cytotoxicity
CC(=NCC1CCCO1)C1=C(O)CC(C)(C)CC1=O (stereo unspecified) | -12.6%
O=C(Cc1cccs1)N1CCCC(c2nc3c(nnn3Cc3ccc(F)cc3)c(=O)[nH]2)C1 (stereo unspecified) | 3.7%
COC(=O)c1ccc(CSc2nnc(NCc3ccccc3)s2)o1 | -3.1%
O=C(Nc1nnc(-c2cccs2)o1)c1cccc(Oc2ccccc2)c1 | 50.4% (active)
CCOc1ccc(S(=O)(=O)Nc2cc(Cl)ccc2O)cc1 | 67.2% (active)
CC(C)c1nc2sc3c(NCc4ccco4)ncnc3c2c2c1COC(C)(C)C2 | -10.3%
N#CCCCN1C(=O)C(O)(CC(=O)c2ccc3c(c2)OCCO3)c2ccccc21 (stereo unspecified) | -27.8%
Cc1cc(=O)[nH]c(SCc2nc3ccccc3s2)n1 | 57% (active)
CCn1cc(Br)c(C(=O)N(C)Cc2ccccc2)n1 | -2.4%
CN1CCN(Cc2nc3c(c(=O)[nH]c(=O)n3C)n2Cc2c(F)cccc2Cl)CC1 | -13.5%
COc1ccc(NC(=O)CSc2nnc(CNC(=O)c3ccco3)o2)c(OC)c1 | -0.9%
CCOC(=O)N1CCC2(CC1)C(C(=O)C13CC4CC(CC(C4)C1)C3)C2(C#N)C#N (stereo unspecified) | -15.7%
COc1ccc(CNCC(=O)Nc2cc(C)nn2-c2nc(C)cc(C)n2)cc1OC | 52.9% (active)
COc1ccc(CN/C=C2\CCCCC2=O)cc1 | 5.7%
O=C(CCSc1ccccc1)Nc1ccc(S(=O)(=O)N2CCOCC2)cc1 | 1.8%
O=C(Cn1cc2c(n1)CCCC2)NCCc1ccccc1 | -13%
Cc1onc(-c2ccccc2Cl)c1C(=O)Oc1cc(N)n(S(=O)(=O)c2ccc(F)cc2)n1 | 32.7%
CCCc1cc(C(=O)NC2CCCC2)no1 | -4.5%
COc1ccc(-c2cc3ccccc3n2CC(O)CNC(CO)(CO)CO)cc1 (stereo unspecified) | 6.1%
O=C(NCC1CCCO1)C1CC(=O)N(c2ccc(F)c(Cl)c2)C1 (stereo unspecified) | 3.4%
Cn1c(=O)c2c(nc(SCCN3CCOCC3)n2Cc2ccc(F)cc2)n(C)c1=O | 3.9%
C=C(C)c1cccc(C(C)(C)NC(=O)N2CCOCC2)c1 | 7.9%
O=C1CC(c2cccs2)c2cc3c(cc2N1)OCO3 (stereo unspecified) | 1%
COc1cccc(C(=O)Nc2nnc(-c3ccc(F)cc3)o2)c1 | 31%

SMILES | cytotoxicity
COc1c(Br)cc(Br)cc1/C=N/n1c(C)nnc1C | 2.9%
CCCCCNC(=O)c1ccc2c(=O)n(CC3CCCO3)c(=O)[nH]c2c1 (stereo unspecified) | -2.3%
COc1cc2c(C#N)c(N3CCOCC3)nc(N)c2c(N)n1 | 37.5%
Cc1cccc(OCCCN2CCCCCC2)c1 | 19.3%
C=CCOC(=O)c1[nH]c2c(c1C)C(=O)CC(c1ccco1)C2 (stereo unspecified) | 74.9% (active)
CC(=O)c1ccc(C(=O)Nc2nnc(-c3ccc(Cl)cc3)o2)cc1 | 66.8% (active)
Cc1[nH]nc2c1C1(CCN(Cc3ccccc3)CC1)C(C#N)=C(N)O2 | -9.5%
O=C(COC(=O)CSCC(=O)N1CCCCC1)NCc1ccc(F)cc1 | -5.4%
CCCc1cc(C(=O)Cc2ccc(F)cc2)c(O)cc1O | 78.8% (active)
COc1cc(C)c(C(C)C)cc1S(=O)(=O)N1CCN(C)CC1 | -22.7%
COc1cc2nc(NC(=O)c3ccccc3)[nH]c(=O)c2cc1OC | 13.3%
CCOCCCNC(=O)C(c1ccc(OC)cc1)N(Cc1ccc2c(c1)OCO2)C(=O)CNC(C)=O (stereo unspecified) | -6.5%
CC(=O)c1cccc(NC(=O)C=C(C)C)c1 | 5.6%
N#Cc1nc(-c2ccc(OCc3ccccc3)cc2)oc1N1CCOCC1 | 14.5%
N#C/C(=C(/O)COC(=O)c1ccc2c(c1)OCCO2)c1nc2ccccc2[nH]1 | 24.1%
CCOc1ccc(Cn2nnc(C(=O)NCc3ccc(OC)cc3)c2N)cc1 | -14.5%
CC(=O)Nc1ccc(S(=O)(=O)N2CCN(c3cccc(C)c3C)CC2)cc1 | 54.3% (active)
CNc1sc(C(=O)c2cccs2)c(N)c1-c1nc2ccccc2s1 | 33.3%
CN1CCN(c2nc(-c3cccnc3)nc3ccccc23)CC1 | -0.2%
COC(=O)c1c(-c2cccs2)csc1NC(=O)CN1CCOCC1 | -10.4%
CC(C)CC(=O)Nc1cccc(-c2cn3ccsc3n2)c1 | 2.6%
Cc1sc2ncnc(Sc3nnnn3-c3ccccc3)c2c1C | 71% (active)
CCc1nc(N2CCCC2)c(C#N)c2c1CCCC2 | -1.4%
Cc1ccccc1Cc1c(C)nc2nc(SCC(=O)NCc3ccco3)nn2c1C | 12%
